From PubChem BioAssay (NCI)
This is part of a sample that, as a whole, favours compounds with a hit. Of some 79,000 tested, about 15% had one in any assay. Calls of active or inactive are those of the source. No stated cut-off is given here; in the data, active means growth inhibition above about 70%; inactive means the rest.

Key:
[1] = NCI Yeast Anticancer Drug Screen. Data for the rad50 strain (AID 155);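 further: 0% = growth of vehicle-only cultures of the same strain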; conditions: S. cerevisiae rad50 strain growth inhibition, active compounds read high
Summary of the method: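 DNA repair mutant yeast, compound exposure, growth read-out; inhibition is taken relative to vehicle.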

[2] = NCI Yeast Anticancer Drug Screen. Data for the mec2-1 strain (AID 157); conditions: S. cerevisiae mec2-1 strain, active compounds read high
Summary of the method: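 Vehicle-treated cultures served as reference for growth inhibition of compound-exposed mec2-1 yeast.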

[3] = NCI Yeast Anticancer Drug Screen. Data for the sgs1 mgt1 strain (AID 161);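 further: 0% = growth of cultures given vehicle only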; conditions: S. cerevisiae sgs1 mgt1 strain, active compounds read high
Summary of the method: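 Test agents were incubated with a DNA-repair-mutant yeast strain. Growth was then read and compared against vehicle-treated controls.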

[4] = NCI Yeast Anticancer Drug Screen. Data for the cln2 rad14 strain (AID 165);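 further: 0% = growth equal to vehicle treated cultures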; conditions: S. cerevisiae cln2 rad14 strain, active compounds read high
Summary of the method: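 Each compound was tested on cln2 rad14 yeast. Inhibition of growth was calculated against vehicle-exposed controls.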

[5] = NCI Yeast Anticancer Drug Screen. Data for the bub3 strain (AID 167); conditions: S. cerevisiae bub3 mutant strain, active compounds read high
Summary of the method: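 In this screen, a yeast mutant lacking normal mitotic checkpoint function is challenged with compound. Relative growth versus vehicle gives the inhibition value.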

[6] = NCI Yeast Anticancer Drug Screen. Data for the mlh1 rad18 strain (AID 175); conditions: S. cerevisiae mlh1 rad18 strain growth inhibition, active compounds read high
Summary of the method: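 Vehicle-treated cultures served as the reference for growth inhibition in a yeast strain carrying DNA damage repair alterations exposed to each compound.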

[7] = at 5.0 µM (retest, dose inferred, filed as 0.5)
[8] = at 50.0 µM (retest, dose inferred, filed as 5.0)

Measured: growth inhibition

CS(=O)(=O)N\N=C1/C=C\C(=N/NS(C)(=O)=O)CCc2ccc(cc2)CC1
active: [1]; [8] 77% | [1]; at 50.0 µM 86.3% | [2]; [8] 96% | [2]; at 50.0 µM 88.8% | [3]; [8] 92% | [3]; at 50.0 µM 93.3% | [5]; [8] 92% | [5]; at 50.0 µM 90% | [6]; [8] 95% | [6]; at 50.0 µM 94.5%
inactive: [1]; [7] -1% | [2]; [7] 7% | [3]; [7] -34% | [4]; [7] -1% | [4]; [8] 19% | [4]; at 50.0 µM 39.6% | [5]; [7] -4% | [6]; [7] 5%

O=C(CSCc1c(F)cccc1Cl)Nc1ccc(F)c(Cl)c1
active: [1]; at 50.0 µM 88.3% | [2]; at 50.0 µM 91.3% | [3]; at 50.0 µM 91.7% | [4]; at 50.0 µM 90.1% | [5]; [8] 76% | [5]; at 50.0 µM 91.5%
inactive: [1]; [7] 51% | [1]; [8] 39% | [2]; [7] 34% | [2]; [8] 38% | [3]; [7] 36% | [3]; [8] 50% | [4]; [7] 33% | [4]; [8] 44% | [5]; [7] 45% | [6]; [7] 49% | [6]; [8] 53% | [6]; at 50.0 µM 63.2%

COC(=O)C1CCN(Cc2ccccc2)CC1=O (configuration not stated)
active: [1]; at 50.0 µM 89.3% | [2]; at 50.0 µM 92.1% | [3]; [7] 77% | [3]; [8] 100% | [3]; at 50.0 µM 93.2% | [4]; [7] 83% | [4]; [8] 100% | [4]; at 50.0 µM 90% | [5]; [7] 81% | [5]; [8] 98% | [5]; at 50.0 µM 90% | [6]; at 50.0 µM 89.9%
inactive: [1]; [7] 38% | [1]; [8] 57% | [2]; [7] 48% | [2]; [8] 51% | [6]; [7] 37% | [6]; [8] 47%

O=c1ccc2nc3ccccc3sc-2c1
inactive: [1]; [7] -13% | [2]; [7] 22% | [2]; at 50.0 µM 8.1% | [3]; [7] 5% | [4]; [7] -6% | [4]; at 50.0 µM 49.8% | [5]; [7] 7% | [6]; [7] 4%
active: [1]; [8] 98% | [1]; at 50.0 µM 95.4% | [2]; [8] 98% | [3]; [8] 98% | [3]; at 50.0 µM 76.8% | [4]; [8] 98% | [5]; [8] 98% | [5]; at 50.0 µM 92.1% | [6]; [8] 98% | [6]; at 50.0 µM 95.5%

CCCSc1n[nH]c(=S)s1
active: [3]; at 50.0 µM 73.1%
inactive: [1]; [7] -3% | [1]; [8] 5% | [1]; at 50.0 µM 27% | [2]; [7] 2% | [2]; [8] 30% | [2]; at 50.0 µM 53% | [3]; [7] -1% | [3]; [8] 46% | [4]; [7] -10% | [4]; [8] 29% | [4]; at 50.0 µM 32.6% | [5]; [7] -6% | [5]; [8] 13% | [5]; at 50.0 µM 52% | [6]; [7] -1% | [6]; [8] 15% | [6]; at 50.0 µM 41.7%

CCOC(=O)C(C(=O)OCC)c1ccc([N+](=O)[O-])o1
active: [1]; [8] 82% | [1]; at 50.0 µM 86% | [2]; [8] 96% | [2]; at 50.0 µM 86.4% | [3]; [8] 89% | [3]; at 50.0 µM 89.2% | [4]; [8] 79% | [4]; at 50.0 µM 81.9% | [5]; [8] 94% | [5]; at 50.0 µM 87.9% | [6]; [8] 96% | [6]; at 50.0 µM 82.2%
inactive: [1]; [7] 14% | [2]; [7] -15% | [3]; [7] 8% | [4]; [7] 6% | [5]; [7] 0% | [6]; [7] 3%

O=C(Oc1c(I)ccccc1=O)c1ccc([N+](=O)[O-])cc1
inactive: [1]; [7] 39% | [2]; [7] 57% | [4]; [7] 13% | [5]; [7] 21%
active: [1]; [8] 98% | [1]; at 50.0 µM 99.2% | [2]; [8] 99% | [2]; at 50.0 µM 99.3% | [3]; [7] 73% | [3]; [8] 99% | [3]; at 50.0 µM 99.3% | [4]; [8] 98% | [4]; at 50.0 µM 99.2% | [5]; [8] 98% | [5]; at 50.0 µM 99% | [6]; [7] 94% | [6]; [8] 99% | [6]; at 50.0 µM 99.5%

CCN(CC)CCNc1ccc(OC)c2cccnc12
inactive: [1]; [7] 15% | [1]; [8] 30% | [2]; [7] 1% | [2]; [8] 9% | [3]; [7] 8% | [3]; [8] 16% | [4]; [7] 5% | [4]; [8] -2% | [5]; [7] 10% | [5]; [8] 16% | [6]; [7] 17% | [6]; [8] 25%
active: [1]; at 50.0 µM 99.3% | [2]; at 50.0 µM 99.4% | [3]; at 50.0 µM 99.3% | [4]; at 50.0 µM 98% | [5]; at 50.0 µM 99.5% | [6]; at 50.0 µM 98.8%

O=C(Nc1ccccc1[N+](=O)[O-])/C(=N/Nc1cccc(Cl)c1)c1c(O)c2ccccc2oc1=O
active: [1]; at 50.0 µM 87.1% | [2]; at 50.0 µM 79.5% | [3]; at 50.0 µM 89.5% | [5]; at 50.0 µM 78.8% | [6]; at 50.0 µM 70%
inactive: [1]; [7] 29% | [1]; [8] 29% | [2]; [7] 36% | [2]; [8] 36% | [3]; [7] 35% | [3]; [8] 35% | [4]; [7] 11% | [4]; [8] 11% | [4]; at 50.0 µM 43.2% | [5]; [7] 27% | [5]; [8] 27% | [6]; [7] 44% | [6]; [8] 44%
